Where a chain is given by its changes, count along the chain named.
Key:
Assay in all cases: PBM; 200 nM protein, PBS
Conditions in all cases: dsDNA, one strand shown
NKX2-5 = NKX2-5 (Homo sapiens, UniProt P52952 125-210, R139K)
PITX2 = PITX2 (Homo sapiens, UniProt Q99697 72-157)
NKX2-4 [1] = molecular target: T1, NKX2-4 (Homo sapiens, UniProt Q9H2Z4 175-261, P217L)
T1 sequence: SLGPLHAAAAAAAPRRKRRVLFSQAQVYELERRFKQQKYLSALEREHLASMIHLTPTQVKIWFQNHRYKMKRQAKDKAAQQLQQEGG

NKX2-4 [2] = molecular target: T2, NKX2-4 (Homo sapiens, UniProt Q9H2Z4 175-261, T231S)
T2 sequence: T1 sequence with L43P, T57S

NKX2-4 [3] = molecular target: T3, NKX2-4 (Homo sapiens, UniProt Q9H2Z4 175-261)
T3 sequence: T1 sequence with L43P

NKX2-4 [4] = molecular target: T4, NKX2-4 (Homo sapiens, UniProt Q9H2Z4 175-261, R246Q)
T4 sequence: T1 sequence with L43P, R72Q

NKX2-6 [5] = molecular target: T5, NKX2-6 (Homo sapiens, UniProt A6NCS4 118-204, R150C)
T5 sequence: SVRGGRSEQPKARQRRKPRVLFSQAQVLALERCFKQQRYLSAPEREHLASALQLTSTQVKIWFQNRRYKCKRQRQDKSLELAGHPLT

NKX2-6 [6] = molecular target: T6, NKX2-6 (Homo sapiens, UniProt A6NCS4 118-204)
T6 sequence: T5 sequence with C33R

CRX [7] = molecular target: CRX (Homo sapiens, UniProt O43186 26-111)
CRX [8] = molecular target: CRX (Homo sapiens, UniProt O43186 26-111, E42D)
CRX (Homo sapiens, UniProt O43186 26-111, E42D), sequence (O43186 26-111 E42D): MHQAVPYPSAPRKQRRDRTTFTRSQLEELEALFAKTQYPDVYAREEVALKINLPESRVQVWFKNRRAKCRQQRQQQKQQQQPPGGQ

CRX (Homo sapiens, UniProt O43186 26-111), sequence (O43186 26-111): as the sequence (O43186 26-111 E42D) above, with D17E counted along it
NKX2-5, sequence (P52952 125-210 R139K): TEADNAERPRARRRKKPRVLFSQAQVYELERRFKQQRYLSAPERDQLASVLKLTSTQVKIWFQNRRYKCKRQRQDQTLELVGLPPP

Q: Which binding signal (NKX2-5) does the source give for AAGTAGGG here?
A: Its binding signal is 10.9 upbm affinity estimate (log intensity, higher = more binding, comparable within an allelic series).

Q: How did the binding signal (NKX2-5) turn out when CGGCGAAC was run?
A: The binding signal was 8.65 upbm affinity estimate (log intensity, higher = more binding, comparable within an allelic series).

Q: How did the binding signal (NKX2-5) turn out when ACTAGTAC was run?
A: The binding signal was 10.7 upbm affinity estimate (log intensity, higher = more binding, comparable within an allelic series).

Q: How did the binding signal (NKX2-5) turn out when ACACTCTG was run?
A: The binding signal was 10.6 upbm affinity estimate (log intensity, higher = more binding, comparable within an allelic series).

Q: How did the binding signal (NKX2-5) turn out when CGGGTGGC was run?
A: The binding signal was 8.45 upbm affinity estimate (log intensity, higher = more binding, comparable within an allelic series).

Q: How did the binding signal (PITX2) turn out when AATTAATC was run?
A: Its binding signal is 12.4 upbm affinity estimate (log intensity, higher = more binding, comparable within an allelic series).

Q: For CCCCGGCG, which binding signal (NKX2-4 [1]) is on record?
A: The binding signal was 9.5 upbm affinity estimate (log intensity, higher = more binding, comparable within an allelic series).

Q: What about the binding signal (NKX2-4 [2]) of the same sequence?
A: Its binding signal is 9.48 upbm affinity estimate (log intensity, higher = more binding, comparable within an allelic series).

Q: And the binding signal (NKX2-4 [3])?
A: Its binding signal is 9.57 upbm affinity estimate (log intensity, higher = more binding, comparable within an allelic series).

Q: And the binding signal (NKX2-4 [4])?
A: Its binding signal is 9.55 upbm affinity estimate (log intensity, higher = more binding, comparable within an allelic series).

Q: Which binding signal (NKX2-6 [5]) does the source give for GGCAGGCC here?
A: The binding signal was 9.24 upbm affinity estimate (log intensity, higher = more binding, comparable within an allelic series).

Q: How did the binding signal (NKX2-6 [6]) turn out when AATTAGTG was run?
A: Its binding signal is 11.9 upbm affinity estimate (log intensity, higher = more binding, comparable within an allelic series).

Q: With ATTAATGC as the sequence, how does the binding signal (CRX [7]) read?
A: Its binding signal is 11.9 upbm affinity estimate (log intensity, higher = more binding, comparable within an allelic series).

Q: What about the binding signal (CRX [8]) of the same sequence?
A: The binding signal was 11.7 upbm affinity estimate (log intensity, higher = more binding, comparable within an allelic series).

Q: How did the binding signal (NKX2-6 [5]) turn out when CCGAGCGG was run?
A: Its binding signal is 9.43 upbm affinity estimate (log intensity, higher = more binding, comparable within an allelic series).

Q: For GACAATTA, which binding signal (NKX2-6 [5]) is on record?
A: Its binding signal is 11 upbm affinity estimate (log intensity, higher = more binding, comparable within an allelic series).

Q: What does the source list for GAGGGGGC?
A: binding signal (CRX [7]): 8.07 upbm affinity estimate (log intensity, higher = more binding, comparable within an allelic series); binding signal (CRX [8]): 8.05 upbm affinity estimate (log intensity, higher = more binding, comparable within an allelic series)

Q: Which binding signal (NKX2-4 [1]) does the source give for GAGCTGGC here?
A: The binding signal was 9.65 upbm affinity estimate (log intensity, higher = more binding, comparable within an allelic series).

Q: What about the binding signal (NKX2-4 [2]) of the same sequence?
A: The binding signal was 9.66 upbm affinity estimate (log intensity, higher = more binding, comparable within an allelic series).

Q: What about the binding signal (NKX2-4 [3]) of the same sequence?
A: The binding signal was 9.73 upbm affinity estimate (log intensity, higher = more binding, comparable within an allelic series).

Q: What about the binding signal (NKX2-4 [4]) of the same sequence?
A: Its binding signal is 9.66 upbm affinity estimate (log intensity, higher = more binding, comparable within an allelic series).

Q: How did the binding signal (NKX2-6 [5]) turn out when GCAGGCGC was run?
A: Its binding signal is 9.36 upbm affinity estimate (log intensity, higher = more binding, comparable within an allelic series).

Q: Which binding signal (CRX [7]) does the source give for ACCGTCCG here?
A: The binding signal was 8.31 upbm affinity estimate (log intensity, higher = more binding, comparable within an allelic series).

Q: And the binding signal (CRX [8])?
A: Its binding signal is 8.44 upbm affinity estimate (log intensity, higher = more binding, comparable within an allelic series).

Q: Which binding signal (NKX2-4 [1]) does the source give for ACGCTGCG here?
A: Its binding signal is 9.63 upbm affinity estimate (log intensity, higher = more binding, comparable within an allelic series).

Q: And the binding signal (NKX2-4 [2])?
A: The binding signal was 9.6 upbm affinity estimate (log intensity, higher = more binding, comparable within an allelic series).

Q: And the binding signal (NKX2-4 [3])?
A: The binding signal was 9.57 upbm affinity estimate (log intensity, higher = more binding, comparable within an allelic series).

Q: And the binding signal (NKX2-4 [4])?
A: Its binding signal is 9.58 upbm affinity estimate (log intensity, higher = more binding, comparable within an allelic series).

Q: With GCCGGTCC as the sequence, how does the binding signal (CRX [7]) read?
A: Its binding signal is 8.03 upbm affinity estimate (log intensity, higher = more binding, comparable within an allelic series).

Q: What about the binding signal (CRX [8]) of the same sequence?
A: The binding signal was 8.04 upbm affinity estimate (log intensity, higher = more binding, comparable within an allelic series).

Q: How did the binding signal (CRX [7]) turn out when AGGCCCGC was run?
A: The binding signal was 8.17 upbm affinity estimate (log intensity, higher = more binding, comparable within an allelic series).

Q: And the binding signal (CRX [8])?
A: The binding signal was 8.1 upbm affinity estimate (log intensity, higher = more binding, comparable within an allelic series).
